Laboratory results: the supplement of paper PMC8773631
Counter-ions that a name gives are not always drawn. ± gives the uncertainty stated by the source.

What follows are compounds tested on NCC-MFS5-C1 (assay: cell viability relative to DMSO control; higher = less growth inhibition). Settings: 10 µM; treatment time: 3 days.
Method: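 NCC-MFS5-C1 myxofibrosarcoma cells (1x10^4 per well, 384-well) were treated on day 2 with 10 µM of each drug. On day 5, viability was read by CCK-8 absorbance at 450 nm and normalised to the DMSO control (%), n = 2.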
Work on `CCOc1cc(C(C)(C)C)ccc1C1=N[C@@](C)(c2ccc(Cl)cc2)[C@@](C)(c2ccc(Cl)cc2)N1C(=O)N1CCN(CCCS(C)(=O)=O)CC1` yielded a cell viability of 96 ± 5.5%.
Compound `N#Cc1ccc(C(c2ccc(C#N)cc2)n2cncn2)cc1` [Letrozole] has a cell viability of 92.3 ± 6.4%.
`COc1nc(N)nc2c1ncn2[C@@H]1O[C@H](CO)[C@@H](O)[C@@H]1O` [Nelarabine] gave a cell viability of 102 ± 3.3%.
In the case of `Cc1ccc(-c2cc(C(F)(F)F)nn2-c2ccc(S(N)(=O)=O)cc2)cc1` [Celecoxib], the cell viability is reported as 72.1 ± 10%.
With `C[C@H](NC(=O)Cc1cc(F)cc(F)c1)C(=O)N[C@H](C(=O)OC(C)(C)C)c1ccccc1` the cell viability was 108 ± 11%.
`COc1cc2nccc(Oc3ccc(NC(=O)Nc4cc(C)on4)c(Cl)c3)c2cc1OC` [Tivozanib (AV-951)] was tested, and the cell viability was 59.7 ± 2.6%.
Work on `CCN1CCN(c2ccc(Nc3cc(N(C)C(=O)Nc4c(Cl)c(OC)cc(OC)c4Cl)ncn3)cc2)CC1` yielded a cell viability of 59.8 ± 5.6%.
`C=C1c2cccc(O)c2C(O)=C2C(=O)[C@]3(O)C(O)=C(C(N)=O)C(=O)[C@@H](N(C)C)[C@@H]3[C@@H](O)[C@H]12` [Methacycline HCl] showed a cell viability of 92.3 ± 5.3%.
`Nc1nc(CC(=O)Nc2ccc(CCNC[C@H](O)c3ccccc3)cc2)cs1` [Mirabegron] was tested, and the cell viability was 82.5 ± 4.6%.
With `CNNCc1ccc(C(=O)NC(C)C)cc1` [Procarbazine HCl] the cell viability was 94.3 ± 7.5%.
Compound `Nc1nnc(-c2cccc(Cl)c2Cl)c(N)n1` [Lamotrigine] has a cell viability of 90 ± 4.7%.
In the case of `COc1cc2c(Oc3ccc4[nH]c(C)cc4c3F)ncnc2cc1OCCCN1CCCC1` [Cediranib (AZD2171)], the cell viability is reported as -0.717 ± 0.35%.
